Most compounds without a hit are left out; they make up all but 3.9% or so of the library.
Autofluor counter: compound fluorescence in toxin protease inhibitor counterscreen. fluorescence intensity (concentration not given with the values). compound autofluorescence counterscreen, microsphere flow cytometry; stronger effect = higher value. hit rate 3.1% among 360,000; in the data active means fluorescence intensity above about 16000; inconclusive means no clear call, values can overlap the other calls
CCHF vOTU inh: CCHFV vOTU protease inhibition. Pep-AMC fluorescence. inhibition, % at 11.5 µM. hit rate 0.55% among 370,000; in the data active means inhibition above about 30%; further: 0% = vehicle wells with enzyme and 100% = no enzyme wells
BoNT-F LC inh: BoNT F light chain protease inhibition; hit rate 0.22% among 360,000; AID 588497; Multiplex microsphere protease cleavage assay, flow cytometry; inhibition, % at 10 µM; in the data active means inhibition above about 35%, passing the limit was not always enough; inconclusive means no clear call, values can overlap the other calls; further: plate controls were buffer without enzyme for full effect and enzyme alone for no effect
Anthrax LF inh2: anthrax lethal factor protease inhibition; P15917; multiplex microsphere protease cleavage assay, LF; inhibition, % at 10 µM; hit rate 0.12% among 360,000; further: plate controls were buffer without enzyme for full effect and enzyme alone for no effect
3CLpro inhibitor: SARS-CoV 3CLpro protease inhibition | recombinant SARS-CoV 3CLpro, quenched FRET peptide cleavage | inhibition, % at 6 µM | hit rate 0.14% among 290,000 | AID 1706; in the data active means inhibition above about 12%
BoNT-A LC inh2: BoNT A light chain protease inhibition | hit rate 0.17% among 360,000 | multiplex microsphere protease substrate cleavage, flow cytometry | inhibition, % at 10 µM; further: plate controls were buffer without enzyme for full effect and enzyme alone for no effect
The depositor's hits bear a star; ? = inconclusive; . = no result given. Unless noted, no stated cut-off is given here; in the data, active means inhibition above about 30%; inconclusive means no clear call, values can overlap the other calls; inactive means below that.

SMILES	Autofluor counter	CCHF vOTU inh	BoNT-F LC inh	Anthrax LF inh2	3CLpro inhibitor	BoNT-A LC inh2
Cc1ccccc1CN(c1ccc(C(=O)N2CCN(C)CC2)cc1)S(C)(=O)=O	5909	2.0	-8.5	1.5	.	0.3
CN(c1ccccc1)c1nc2ccsc2c(=O)s1	21828*	2.5	2.5	-0.7	-9.4	1.9
O=C(Nc1ccc(Cl)cc1)N1CCSc2ccccc21	23243*	0.3	-0.8	0.3	2.6	1.4
O=C(CN1C(=O)c2ccccc2C1=O)NCc1ccncc1	20208*	-5.1	9.8	-13.4	-1.3	6.8
O=c1c2ccccc2sn1-c1nccs1	4744	0.5	19.9	-3.5	-2.1	101.7*
COc1cc2nc(SCc3ccc(Cl)cc3Cl)n(Cc3cccs3)c(=N)c2cc1OC	20638*	-1.6	-1.0	-3.5	4.4	0.4
O=C1Nc2ccccc2/C1=C/c1cnc[nH]1	19606*	1.8	-0.5	-6.7	-3.8	3.4
Cc1nc(-c2cccnc2)sc1C(=O)Nc1ccc(C(F)(F)F)cc1	22745*	1.8	-3.1	0.4	4.1	?
COCCNCc1ccccc1	24425*	-7.7	-3.8	0.1	1.0	-2.7
Cc1cccc(N2CCN(C(=O)CSc3nnnn3C3CC3)CC2)c1C	4025	0.9	-4.0	3.7	.	-0.2
Cc1noc(C)c1C(=O)OCC(=O)Nc1ccc(C(N)=O)cc1	4329	-9.2	-11.6	-0.8	1.7	-0.5
COc1ccc(CN(CC#Cc2ccccc2)Cc2ccccc2)c(OC)c1	.	4.6	.	.	.	.
CC(C)c1nc2oc3ccccc3c(=O)c2c(=O)n1-c1ccccc1	17355*	.	4.5	-17.4	1.3	6.0
Cc1ccc(NC(=O)Nc2ccccc2F)cc1S(=O)(=O)N1CCOCC1	3556	-6.2	2.0	1.6	.	1.4
COc1ccc(NC(=O)CSc2nc(N)c(C#N)cc2C#N)cc1	7786	9.5	0.7	-2.7	-2.3	1.0
Cc1nc2nc(C)c(CCC(=O)NCc3ccc4c(c3)OCO4)c(C)n2n1	17817*	-2.1	-9.7	-3.1	0.1	?
O=C(N[C@H](C(=O)N1CCC[C@H]1C(=O)NCCc1ccccc1Cl)c1ccccc1)C1CC1	.	-3.6	.	.	.	.
O=C(CCNc1ccc(Br)cc1)c1cccc([N+](=O)[O-])c1	4144	5.3	-2.1	-8.1	-4.4	-0.1
CN(C)c1ccc(/C=C/c2cc[n+](C)cc2)cc1	16151*	6.1	-7.1	-7.6	3.7	-3.2
Cc1ccc(S(=O)(=O)NCCC(=O)NNC(=O)c2ccccc2O)cc1C	.	-10.5	.	.	.	.
CC(CCc1ccccn1)(CCc1ccccn1)C(=O)c1ccccc1	3940	1.9	-2.2	-1.7	.	-0.2
O=C(Nc1nc(-c2cccnc2)cs1)c1cccc([N+](=O)[O-])c1	4501	15.0	-1.9	-0.8	0.9	-1.0
COc1ccc(CN(C)C(=O)CCC(=O)N2CCN(S(=O)(=O)c3ccc(Cl)cc3)CC2)c(OC)c1	3301	8.8	-0.5	-5.2	.	0.6
Cc1oc(-c2ccc(Cl)cc2)nc1CS(=O)CC(=O)N1CCC2(CC1)OCCO2 (stereo not given)	?	-3.2	-2.8	-18.0	-1.0	0.4
Cn1c(CNC(=O)c2ccco2)nnc1SCC(=O)Nc1ccc(Br)cc1F	2580	-17.4	-15.9	-0.5	1.2	-1.0
SMILES	Autofluor counter	CCHF vOTU inh	BoNT-F LC inh	Anthrax LF inh2	3CLpro inhibitor	BoNT-A LC inh2
Cn1c(N)c(C(=O)CCc2ccccc2)c(=O)n(C)c1=O	.	0.1	.	.	.	.
O=C(CSc1nnc(-c2ccc(S(=O)(=O)N3CCCC3)cc2)o1)NCc1ccco1	21711*	5.5	3.3	0.7	0.8	1.6
CCOc1ccc(C(CC(=O)O)NC(=O)C23CC4CC(CC(C4)C2)C3)cc1 (stereo not given)	21930*	-0.1	-6.8	0.2	3.9	-4.8
COCCNCc1ccc(C(C)C)cc1	2497	0.0	-0.7	1.5	3.7	-0.1
CSc1ccc(/C=N/NC(=O)c2ccc(-n3cnnn3)cc2)cc1	3245	1.8	-11.3	-3.9	.	-1.0
C=CCn1c(O)c(C(CC)=NCCc2ccccc2)c(=O)[nH]c1=O	22909*	11.8	-1.7	-0.4	1.0	?
CCCCNC(=O)C[C@H]1C[C@@]2(C(=O)OC)C(=C[C@H](C(C)C)O[C@@H]2C2CC2)N(Cc2ccccc2)C1=O	.	6.0	.	.	.	.
COc1cc(N2CCCC2)c(OC)cc1/C=C(/C#N)c1ccc(Br)cc1	20296*	4.0	-1.5	-1.3	-4.3	0.8
O=C(Nc1ccccc1)c1cc(-n2cnnc2)ccc1Cl	9299	-25.5	-21.4	-6.2	-0.5	-2.7
O=C(COc1ccc(S(=O)(=O)N2CCOCC2)cc1)Nc1ccccc1C(F)(F)F	22134*	4.8	4.6	-3.1	2.9	3.6

Screening data (PubChem BioAssay)
